aGlu spleen mod – qHTS Assay for Inhibitors and Activators of Human alpha-Glucosidase From Spleen Homogenate; Lysosomal alpha-glucosidase (Homo sapiens), P10253; human spleen homogenate, 4-MU-alpha-glucoside fluorescence; Potency, µM (top dose mostly 79.9 µM), hits mostly inhibitors; hit rate 0.006% among 240,000; AID 2112, 2009
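Compounds were titrated against alpha-glucosidase in spleen homogenate at pH 5.0, with 1 mM 4-methylumbelliferyl substrate for 40 min at 37 C. Reactions were quenched with pH 10 NaOH/glycine and fluorescence measured.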
GAA inhib – qHTS Assay for Inhibitors of Human alpha-Glucosidase as a Potential Chaperone Treatment of Pompe Disease; Lysosomal alpha-glucosidase (Homo sapiens), P10253; hit rate 0.005% among 200,000; Potency, µM (top dose mostly 76.9 µM), actives largely listed as inhibitors; purified human GAA, 4-MU-alpha-glucoside fluorescence; AID 1466, 2008
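qHTS format, compound range up to 77 uM. Human lysosomal enzyme at 4 nM, 400 uM 4-MU glucoside substrate, pH 5.0, 20 min room temperature; fluorescence after alkaline stop gives activity normalized to controls.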
GAA glycogen – qHTS Assay for Inhibitors and Activators of Human alpha-Glucosidase Cleavage of Glycogen | Lysosomal alpha-glucosidase (Homo sapiens), P10253 | recombinant GAA, glycogen substrate, Amplex Red glucose oxidase fluorescence | Potency, µM (doses to about 76.4 µM), most hits filed as inhibitors | hit rate 0.38% among 300,000;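 note: the screen sought inhibitors and activators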
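Recombinant human alpha-glucosidase (4 nM final) hydrolysed bovine liver glycogen (30 ug) for 40 min at 37 C in pH 5.0 citrate/phosphate with 0.01% Tween-20. Released glucose detected by glucose oxidase/Amplex Red, Ex 573/Em 610 nm. Compounds up to 77 uM; AC50 from Hill fits.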
N370S GC mod – qHTS Assay for Inhibitors and Activators of N370S glucocerebrosidase as a Potential Chaperone Treatment of Gaucher Disease; Lysosomal acid glucosylceramidase (Homo sapiens), P04062; N370S GC spleen homogenate, 4MU-glucoside fluorescence; Potency, µM (highest dose often 59.4 µM), hits mostly inhibitors; hit rate 0.092% among 330,000
GLA inh pH 4.5 – qHTS Assay for Inhibitors of Human alpha-Galactosidase at pH 4.5. activity change, negative = inhibition, % at 105 µM. AID 1467, 2008. 230,000 tested, under 10 active. Alpha-galactosidase A (Homo sapiens), P06280. purified enzyme, 4-MU-alpha-Gal fluorescence, pH 4.5
GLA spleen mod – qHTS Assay for Inhibitors and Activators of Human alpha-Galactosidase From Spleen Homogenate; Alpha-galactosidase A (Homo sapiens), P06280; human spleen homogenate, 4MU-alpha-Gal fluorescence, 40 min; Potency, µM (doses to about 80 µM), most hits filed as inhibitors; hit rate 0.008% among 240,000; AID 2107, 2009
Target sequence (P06280 32-429 limits assumed): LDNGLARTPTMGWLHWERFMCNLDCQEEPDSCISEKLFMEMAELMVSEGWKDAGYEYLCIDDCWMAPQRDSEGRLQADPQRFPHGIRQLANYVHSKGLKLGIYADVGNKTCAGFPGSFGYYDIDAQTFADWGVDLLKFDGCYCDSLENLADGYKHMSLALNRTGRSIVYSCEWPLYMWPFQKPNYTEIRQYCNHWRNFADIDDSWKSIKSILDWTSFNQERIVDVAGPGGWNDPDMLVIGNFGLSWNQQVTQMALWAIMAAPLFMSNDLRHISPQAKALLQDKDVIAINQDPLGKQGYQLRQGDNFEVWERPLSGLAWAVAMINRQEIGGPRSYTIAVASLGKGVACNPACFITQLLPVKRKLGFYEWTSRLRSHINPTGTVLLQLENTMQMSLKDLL
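Spleen homogenate 1 ug + cpd (titration) + 4-MU-alpha-D-galactopyranoside 1 mM; 37C 40 min; 50 mM citrate/phosphate pH 5.0, 0.01% Tween-20; stop pH 10; fluorescence 365/440; AC50 via Hill.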
A number is an active result; i = inactive; ? = inconclusive; nt = not tested or not shown; [ ] = dose if it differs, or a comment. This is a sample that favours compounds with a hit; in the whole collection about 0.43% have one here. Calls come from the whole dose curve; as a rule, active = well fitted curve in the direction sought with a large enough effect; inconclusive = small, poorly fitted or top-dose-only effect, or another doubt; inactive = no such curve, though single readings can be large; an effect the other way counts as inactive or inconclusive.

SMILES	aGlu spleen mod	GAA inhib	GAA glycogen	N370S GC mod	GLA inh pH 4.5	GLA spleen mod
O=C(N/N=C/c1ccc(O)c(O)c1)c1cc(-c2ccccc2)nc2ccccc12	nt	nt	nt	i	nt	nt
CCC(=O)CC	i	nt	nt	i	nt	i
COc1cccc(Nc2nc(-c3cccs3)nc3ccccc23)c1	i	i	i	13µM	i	i
COC(=O)C(N)Cc1ccc(O)cc1 (centres undefined)	i	i	i	i	i	i
C#CCOCCOCCOCCNc1nc(N2CCN(C(=O)[C@H](C)n3cc(CCCN=C(N)N)nn3)CC2)nc(N2CCN(C(=O)[C@H](CCCCN)n3cc(CCCC)nn3)CC2)n1	i	i	i	i	i	i
C[C@@H]1C(=O)N(S(=O)(=O)c2ccccc2[N+](=O)[O-])[C@H]1c1ccc(-c2ccccc2)cc1	i	nt	nt	i	nt	i
O=C(CCOc1ccccc1)N1CCN(c2ccc(O)cc2)CC1	i	nt	6.3µM	i	i	i
CN(C)C(=O)Nc1ccc(Oc2ccc(Cl)cc2)cc1	i	nt	nt	i	nt	i
Oc1ccc(N2CCN(C(c3cccs3)c3nnnn3CCc3ccccc3)CC2)cc1 (centres undefined)	i	i	28µM	?	i	i
COc1ccccc1CNC(=O)Cn1c(=O)oc2cc(S(=O)(=O)N3CCC(C)CC3)ccc21	nt	nt	i	nt	nt	nt
CCn1c(SCC(=O)c2ccc(O)c(O)c2)nnc1-c1ccc(C)cc1	i	i	12µM	i	i	i
O=C(NN=C1C2CC3CC(C2)CC1C3)c1cc(Cl)ccc1O	i	i	13µM	i	i	i
CN(C)c1ccc(N=Cc2ccco2)cc1	i	i	?	i	i	i
COc1ccc(-n2nc(C(=O)N3CCN(c4cccc(C(F)(F)F)c4)CC3)c3c4ccccc4n(C)c3c2=O)cc1Cl	nt	nt	i	nt	nt	nt
COc1cccc(CN(C)c2nc(-c3cccs3)nc3ccccc23)c1	i	i	i	1.6µM	i	i
CCOc1ccc(-c2cc3nc(C4CCN(C(=O)OC(C)(C)C)CC4)c(C(=O)Nc4ccc(C)cc4C)cn3n2)cc1	nt	nt	35µM	nt	nt	nt
C/C=C1\COC(C(=O)NCCN2CCOCC2)(C(F)(F)F)C=C1C=C(C)C (centres undefined)	i	nt	nt	14.1µM	nt	i
Cc1ccc(S(=O)(=O)N2CCN(CC(=O)N/N=C/c3ccc(C)o3)CC2)cc1	i	?	i	i	i	i
CCCCCCCCCCOc1cc(OCCCCCCCCCC)cc(N(CC(=O)O)CC(=O)O)c1	i	nt	nt	i	nt	i
Cc1nc(C#N)c(N/N=C/c2cccc(Cl)c2)o1	i	i	32µM	i	i	i
C=CCOC(=O)C(C(C)=O)C(NC(=O)OC)c1ccco1 (centres undefined)	i[17.4 µM]	nt	nt	i[12.8 µM]	nt	i[17.5 µM]
Cc1ccc(NC(=S)N/N=C/c2c(C)[nH]c3ccccc23)cc1	i	i	28.2µM	?	i	i
O=C1OCC(CO)(CO)N=C1NNc1ccc(Cl)c(Cl)c1	i	i	35µM	i	i	i
Cc1ccccc1NS(=O)(=O)c1ccc2[nH]cc(C(=O)NC3CCCCC3)c(=O)c2c1	nt	nt	nt	i	nt	nt
O=C(COc1ccccc1C(=O)N/N=C\c1ccc(O)c(O)c1)N/N=C/c1ccc(O)c(O)c1	i	i	3.1µM	i[12.8 µM]	i	i
SMILES	aGlu spleen mod	GAA inhib	GAA glycogen	N370S GC mod	GLA inh pH 4.5	GLA spleen mod
Cc1[nH]n(-c2ccc(Cl)c(Cl)c2)c(=O)c1CCO	i	i	22µM	i	i	i
CO[C@@H]1COC(=O)CCC[C@@H](C)[C@H](OC)COC(=O)[C@H](Cc2ccccc2)NC(=O)C/C=C\[C@H]1C	i[17.4 µM]	nt	nt	i[12.8 µM]	nt	i[17.5 µM]
C=CCc1cccc(C=Nc2cc(Br)ccc2O)c1O	i	i	?	i	i	i
S=C(Nc1ccc(Nc2ccccc2)cc1)N1CCN(c2ncccn2)CC1	i	i	8.9µM	i	i	i
O=C1NC(=O)/C(=C\c2ccc(O)cc2O)S1	i	?	2.8µM	i	i	i
CCc1cccc(NC(=O)C2CCCN2S(=O)(=O)c2ccc3nc(-c4ccccc4)[nH]c3c2)c1 (centres undefined)	nt	nt	i	nt	nt	nt
CCc1cc(-c2n[nH]c(C)c2-c2nc3ccccc3n2C)c(O)c(CN2CCN(C)CC2)c1O	i	i	8.9µM	i	i	i
Cc1ccc(Nc2c(-c3ccc(N4CCOCC4)cc3)nc3ncccn23)c(C)c1	i	i	31.6µM	i	i	i
COc1ccc(-c2coc3cc(O)cc(O)c3c2=O)cc1	i	i[15.4 µM]	i	?	i	i
CCOc1ccc(NC(=O)CN(c2ccc(OCC)cc2)S(=O)(=O)c2c(C)[nH]c(=O)[nH]c2=O)cc1	i	i	i	6.31µM	i	i
CS(=O)(=O)NNC(=O)c1cc2cc3ccccc3nc2s1	i	i	16µM	i	i	i
COCCCNC(=S)NNC(=S)Nc1ccc(F)cc1F	i	i	16µM	i	i	i
Cn1ncc(N)c1C(=O)Nc1cccc(C(F)(F)F)c1	i	i	i	i	i	i
COc1ccc(N(CC(=O)Nc2cccc(F)c2)S(=O)(=O)c2c(C)[nH]c(=O)[nH]c2=O)cc1	nt	nt	nt	11.2µM	nt	nt
COc1ccc2c(c1)OC(=O)CC2c1ccc2c(c1)OCO2 (centres undefined)	i	nt	nt	i	i	i
Cc1ccc2oc(C(=O)Nc3ccc(S(=O)(=O)N4CCCCC4C)cc3)cc(=O)c2c1 (centres undefined)	nt	nt	7.1µM	nt	nt	nt
COc1ccc(N2C(=O)CC(Nc3ccc(N4CCOCC4)cc3)C2=O)c(OC)c1 (centres undefined)	i	?	?	i	i	i
N/N=c1\sc2ccccc2n1-c1ccccc1	i	i	20µM	i	i	i
Cc1ccc(-c2nc3ncccn3c2NC2CCCC2)o1	i	i	14µM	i	i	i
Fc1cccc(CNc2ncnc3ccc(-c4ccoc4)cc23)c1	nt	nt	nt	i	nt	nt
Nc1ccccc1Nc1ccccc1	i	i	?	i	i	i
CCOC(=O)Cc1csc(NC(=O)NC2(C(F)(F)F)Oc3ccc(Cl)cc3O2)n1 (centres undefined)	i	i	11µM	i	i	i
CCCc1cc2c(=O)c(-c3cscn3)c(C(=O)OCC)oc2cc1O	i	i	i	i	i	i
O=C1c2c(O)cc(O)cc2O[C@H](c2ccc(O)c(O)c2)[C@@H]1O	i	i[15.4 µM]	3.2µM	i	i	i
COc1ccc(N/C(C)=C/C(=O)c2ccccc2)cc1	i	i	i	i	i	i
O=C(O)c1ccccc1C(=O)NNc1ccc(Cl)cc1Cl	i	i	16µM	i	i	i
CCOC(=O)CNc1c(-c2ccccc2)nc2ccc(Cl)cn12	i	i	4.47µM	i	i	i
